From the supplement of paper PMC7411054
Where a name gives a salt, the structure may show the parent alone.

Assays:
Test in all cases: phenotypically active (imaging signature differs from DMSO and reproducible) at any of 0.3-9 uM (binary (1 = active, 0 = inactive)); higher = active
Details in all cases: treatment time: 24 h
[1] = test system: A549-ACTB-RAB5A
In short: (§1)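 Two criteria together defined phenotypic activity: deviation and reproducibility. Deviation meant ≥3 of 4 wells beyond the 95th percentile of Euclidean distances in solvent control wells, and reproducibility meant a median replicate Pearson correlation above the 95th percentile of non-replicates. Wells had been treated for 24 h at 0.3, 1, 3 or 9 µM in fifteen gene-edited A549, HepG2 and WPMY1 reporter lines before live imaging.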

[2] = test system: A549-CANX-COX4
In short: as §1

[3] = test system: A549-GM130-SQSTM1
In short: as §1

[4] = test system: A549-TP53BP1-CLTA
In short: as §1

[5] = test system: A549-TUBA1B-RELA
In short: as §1

[6] = test system: HepG2-ACTB-RAB5A
In short: as §1

[7] = test system: HepG2-CANX-COX4
In short: as §1

[8] = test system: HepG2-GM130-SQSTM1
In short: as §1

[9] = test system: HepG2-TP53BP1-CLTA
In short: as §1

[10] = test system: HepG2-TUBA1B-RELA
In short: as §1

[11] = test system: WPMY1-ACTB-RAB5A
In short: as §1

[12] = test system: WPMY1-CANX-COX4
In short: as §1

[13] = test system: WPMY1-GM130-SQSTM1
In short: as §1

[14] = test system: WPMY1-TP53BP1-CLTA
In short: as §1

[15] = test system: WPMY1-TUBA1B-RELA
In short: as §1

Measured: phenotypically active

CCOc1cc([C@@H](CS(C)(=O)=O)N2C(=O)c3cccc(NC(C)=O)c3C2=O)ccc1OC [apremilast]
inactive: [1] 0 | [2] 0 | [3] 0 | [4] 0 | [5] 0 | [6] 0 | [7] 0 | [8] 0 | [9] 0 | [10] 0 | [11] 0 | [12] 0 | [13] 0 | [14] 0 | [15] 0

O=C(O)CCNC(=O)c1ccc(/N=N/c2ccc(O)c(C(=O)O)c2)cc1 [balsalazide]
inactive: [1] 0 | [2] 0 | [3] 0 | [4] 0 | [5] 0 | [6] 0 | [7] 0 | [8] 0 | [9] 0 | [10] 0 | [11] 0 | [12] 0 | [13] 0 | [14] 0 | [15] 0

Cc1ncc([N+](=O)[O-])n1CCOC(=O)NC(Nc1ncccn1)C(Cl)(Cl)Cl (stereo not given) [Apcin]
inactive: [1] 0 | [2] 0 | [3] 0 | [4] 0 | [5] 0 | [6] 0 | [7] 0 | [8] 0 | [9] 0 | [10] 0 | [11] 0 | [12] 0 | [13] 0 | [14] 0 | [15] 0

CC1=CC(=O)CC(C)(C)C1(O)/C=C/C(C)=C\C(=O)O (mixture of isomers) [(+/-)-2-cis-4-trans-Abscisic acid]
inactive: [1] 0 | [2] 0 | [3] 0 | [4] 0 | [5] 0 | [6] 0 | [7] 0 | [8] 0 | [9] 0 | [10] 0 | [11] 0 | [12] 0 | [13] 0 | [14] 0 | [15] 0

CC(C)(C)NC[C@H](O)c1ccc(O)c(CO)c1 [levalbuterol]
inactive: [1] 0 | [2] 0 | [3] 0 | [4] 0 | [5] 0 | [6] 0 | [7] 0 | [8] 0 | [9] 0 | [10] 0 | [11] 0 | [12] 0 | [13] 0 | [14] 0 | [15] 0

C[N+](C)(CCCCCC[N+](C)(C)CCCN1C(=O)c2ccccc2C1=O)CCCN1C(=O)c2ccccc2C1=O [W-84 dibromide]
inactive: [1] 0 | [2] 0 | [3] 0 | [4] 0 | [5] 0 | [6] 0 | [7] 0 | [8] 0 | [9] 0 | [10] 0 | [11] 0 | [12] 0 | [13] 0 | [14] 0 | [15] 0

O=C1c2ccccc2C(Cc2ccncc2)(Cc2ccncc2)c2ccccc21
inactive: [1] 0 | [2] 0 | [3] 0 | [4] 0 | [5] 0 | [6] 0 | [7] 0 | [8] 0 | [9] 0 | [10] 0 | [11] 0 | [12] 0 | [13] 0 | [14] 0 | [15] 0

CC(C)(C)NC(=O)[C@@H]1CN(Cc2cccnc2)CCN1C[C@@H](O)C[C@@H](Cc1ccccc1)C(=O)N[C@H]1c2ccccc2C[C@H]1O [indinavir]
inactive: [1] 0 | [2] 0 | [3] 0 | [4] 0 | [5] 0 | [6] 0 | [7] 0 | [8] 0 | [9] 0 | [10] 0 | [11] 0 | [12] 0 | [13] 0 | [14] 0 | [15] 0

COc1ccc(OC)c(C(O)CNC(=O)CN)c1 (stereo not given) [midodrine]
inactive: [1] 0 | [2] 0 | [3] 0 | [4] 0 | [5] 0 | [6] 0 | [7] 0 | [8] 0 | [9] 0 | [10] 0 | [11] 0 | [12] 0 | [13] 0 | [14] 0 | [15] 0

CCCc1nn(C)c2c(=O)[nH]c(-c3cc(S(=O)(=O)N4CCN(C)CC4)ccc3OCC)nc12 [Sildenafil citrate]
inactive: [1] 0 | [2] 0 | [3] 0 | [4] 0 | [5] 0 | [6] 0 | [7] 0 | [8] 0 | [9] 0 | [10] 0 | [11] 0 | [12] 0 | [13] 0 | [14] 0 | [15] 0

CN1C(=O)OC(C)(C)C1=O [trimethadione]
inactive: [1] 0 | [2] 0 | [3] 0 | [4] 0 | [5] 0 | [6] 0 | [7] 0 | [8] 0 | [9] 0 | [10] 0 | [11] 0 | [12] 0 | [13] 0 | [14] 0 | [15] 0
